# Bioassay records as filed in PubChem BioAssay.
# Only some compounds are listed: those with a hit (about 1.8% of all), similar ones and a draw of the others.
# CCHF vOTU inh – CCHFV vOTU protease inhibitors, primary screen, biochemical, Pep-AMC substrate, fluorescence; inhibition, % at 11.5 µM; 370,000 compounds, 0.55% hits; Crimean-Congo hemorrhagic fever virus L polyprotein viral ovarian tumor (vOTU) protease …; AID 651958, 2012; in the data active means inhibition above about 30%
# Yp Topo-I inh – Yersinia pestis topoisomerase I inhibitors, primary screen, biochemical, cleavage product accumulation, plate reader, single point | Y. pestis Topo-I cleavage product accumulation | 360,000 compounds, 0.064% hits | DNA topoisomerase I (Yersinia pestis CO92) | AID 504884, 2011 | activity, % at 10 µM; in the data active means activity above about 50%, passing the limit was not always enough
# PrPC TRFRET – inhibitors of human cell surface prion protein PrPC, primary screen, cell-based, TR-FRET; 370,000 compounds, 0.43% hits; TR-FRET read-out; inhibition, % at 13.8 µM; AID 720596, 2013; in the data active means inhibition above about 24%
# BH1578 lux ind – inducers of Vibrio cholerae quorum light production without autoinducers, primary screen, BH1578 luxS cqsA deficient, single point | 350,000 compounds, 0.16% hits | activation, % at 18.7 µM | AID 588436, 2011 | V. cholerae BH1578 lux reporter, luminescence, 6 h; in the data active means activation mostly above about 9.7%, no sharp cut-off
# DUSP3 inh – VHR1 phosphatase inhibitors, primary screen, biochemical, absorbance, uHTS | Dual specificity protein phosphatase 3 (Homo sapiens), P51452 | recombinant VHR phosphatase, pNPP absorbance | inhibition, % at 13.3 µM | 290,000 compounds, 0.52% hits; in the data active means inhibition above about 50%
# Target sequence (P51452 whole entry, looked up): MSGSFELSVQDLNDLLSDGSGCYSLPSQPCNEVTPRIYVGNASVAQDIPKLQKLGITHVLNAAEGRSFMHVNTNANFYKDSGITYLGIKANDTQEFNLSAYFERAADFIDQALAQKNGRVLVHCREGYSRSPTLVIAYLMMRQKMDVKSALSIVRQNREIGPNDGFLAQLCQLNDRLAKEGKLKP
# MazEF act – activators of E. coli MazEF toxin-antitoxin RNase, primary screen, biochemical, fluorescence, uHTS. Endoribonuclease toxin MazF (Escherichia coli (strain K12)), P0AE70. FAM/BHQ RNA-DNA oligo cleavage fluorescence, 5 h. activation, % at 20 µM. 350,000 compounds, 0.32% hits; in the data active means activation above about 50%
# Target sequence (P0AE70 whole entry, looked up): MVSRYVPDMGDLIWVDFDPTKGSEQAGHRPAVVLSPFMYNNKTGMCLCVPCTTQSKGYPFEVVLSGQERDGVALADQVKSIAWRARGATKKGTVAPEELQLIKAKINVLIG
# Hits are given with their value; 0 = inactive; - = not tested or not shown; + = active, no number.
SMILES,CCHF vOTU inh,Yp Topo-I inh,PrPC TRFRET,BH1578 lux ind,DUSP3 inh,MazEF act
CCCCc1ccc2nc(NC(=O)c3ccc(Br)o3)sc2c1,-,-,0,-,-,-
O=c1c([N+](=O)[O-])cccn1Cc1cccc(Br)c1,0,0,0,46,0,0
Cc1cccc(-n2[nH]c(C)c(C=Nc3ccc4[nH]c(=O)[nH]c4c3)c2=O)c1,0,0,0,0,0,153.8
COc1ccc(OCCNc2cc(Cl)ccc2[N+](=O)[O-])cc1,0,0,0,0,0,147
O=C(CCc1ccccc1)N[C@H]1/C(=N/O)CCC[C@]12C(=O)N(Cc1ccccc1)c1ccccc12,0,-,0,-,-,-
CC(C)(C)c1cc(NCCCn2ccnc2)n2ncc(-c3ccc(Cl)cc3)c2n1,0,0,0,0,53,0
Cn1c(N/N=C/c2cc3ccccc3nc2Cl)nc2ccccc21,0,0,0,0,0,207
O=C(NCC1CCCO1)c1nn2c(C(F)(F)F)cc(-c3cc(Br)cs3)nc2c1Br (centres undefined),0,0,0,0,0,71
CC/C(=N\NC(=O)Cc1ccc(Br)cc1)c1cccs1,0,0,0,0,50.2,0
CCOC(=O)c1cc(C)sc1N1C(=O)C2C3C=CC(C3)C2C1=O (centres undefined),0,0,0,30.1,0,0
COc1cc(C=Nn2c(-c3cc(C)[nH]n3)n[nH]c2=S)cc(Br)c1O,0,-,0,-,-,-
COc1ccc(CNC(=O)CSc2nc3c([nH]2)c(=O)n(C)c(=O)n3C)cc1,0,-,0,-,-,-
CC(C)Oc1ccc(CNC(=O)C2CCN(C(=O)N3CCOc4ccccc43)CC2)cc1,0,0,0,0,0,0
CCCCCCN1CCS(=O)(=O)N(Cc2ccc(Cl)cc2)C(C(=O)OC)C1 (centres undefined),0,-,0,-,-,-
CCOC(=O)/C(=C\C=C1/Sc2cc(OCC)c(OCC)cc2N1CC)C(C)=O,0,0,0,0,0,272.0
CC(C)OC(=O)c1nn2c(C(F)(F)F)cc(-c3ccco3)nc2c1Cl,0,0,0,0,0,0
COC1=C[C@H](C(=O)NC2CCN(Cc3ccccc3)CC2)[C@@]2(C)Cc3ccccc3[C@H]2CC1=O,0,-,0,-,-,-
O=c1cc2c(nn1Cc1ccc(Cl)cc1)-c1ccccc1CC2,33,0,0,0,0,0
CCN(CC)Cc1c[nH]c2c(C(=O)OC)cccc12,0,0,0,17,0,0
CC1(Cc2ccccc2Cl)C(=O)Nc2c(Cl)cccc21 (centres undefined),0,0,0,0,-,-
COc1cccc(NC(=O)CCC2CCN(Cc3nccs3)CC2)c1,0,0,0,-,52.2,0
CC(C)C[C@H]1COc2cc(Br)ccc2S(=O)(=O)N1Cc1cn(CCC2OCCO2)nn1,0,-,0,-,-,-
O=C(NCc1ccc2c(c1)OCO2)Nc1cccc(Cl)c1,0,0,0,0,59,0
Cc1nc(NC(=O)c2cccc(-c3cc4ccccc4oc3=O)c2)ccc1Br,0,0,0,0,0,84
COCCCn1c(C)nnc1SCC(=O)Nc1cccc(C)c1,0,0,0,0,60,0
SMILES,CCHF vOTU inh,Yp Topo-I inh,PrPC TRFRET,BH1578 lux ind,DUSP3 inh,MazEF act
O=C(COC(=O)C1CCC1)Nc1ccccc1Sc1ccccc1,0,0,0,0,0,0
Cc1noc(C)c1S(=O)(=O)N1CCN(S(=O)(=O)c2ccccc2C#N)CC1,0,0,0,0,0,0
CCOc1ccccc1NC(=O)CSc1nnnn1C1CCCC1,0,0,0,0,0,0
CC(c1ccccc1)n1c(N2CCNCC2)nc2c1c(=O)[nH]c(=O)n2C (centres undefined),0,0,0,0,56,0
COC(=O)[C@]12C[C@H](CC(=O)NCc3cccc(C(F)(F)F)c3)C(=O)N(Cc3ccc(Cl)cc3Cl)C1=C[C@H](C(C)C)O[C@@H]2C1CC1,0,-,0,-,-,-
COc1cc2cc(/C=C/C(=O)c3ccco3)c(Cl)nc2cc1OC,0,0,0,0,0,267
O=C(Nc1ccc(Cn2cccn2)cc1)c1ccc(COc2ccc(Br)cc2)cc1,0,0,0,0,0,0
Cc1cc(/C=C2/C(=O)NC(=O)N(c3ccc(Br)cc3)C2=O)c(C)n1C,0,0,0,0,0,0
Cc1cc(SCC(=O)NC2CCCCC2)nc2ccccc12,0,0,0,0,0,0
Cc1cccc(NC(=O)Nc2ccccc2C(=O)N2CCCC2)c1,0,-,0,-,-,-
Cn1c(N/N=C/c2c[nH]c3ccccc23)nc2ccccc21,0,0,0,0,0,0
COc1ccc(CNC(=O)c2cc(-c3ccncc3)nc3c(C)cc(C)cc23)cc1OC,0,0,0,0,57,0
O=C(NC1CCCC1)C(c1ccccn1)N(Cc1ccccc1F)C(=O)c1csnn1 (centres undefined),0,0,0,0,0,0
CCCc1nc(SCC(=O)Nc2ccc(N3CCOCC3)cc2)c2ccccc2n1,0,0,0,0,0,0
Cc1ccccc1NC(=O)c1ccc(C)c(S(=O)(=O)Nc2ccccn2)c1,0,0,0,0,0,0
CC(C)[C@H](NC(=O)[C@@H]1Cc2ccccc2CN1)C(=O)NC1CCCCC1,0,0,0,0,0,0
N/C(=N\O)c1cn(Cc2ccccc2Cl)c2ccccc12,0,0,0,0,0,0
C=CCCC(=O)N1CCC(C(=O)NC2CCCc3ccccc32)CC1 (centres undefined),0,-,0,-,-,-
Cc1cccc(N(C(=O)c2snc(C(N)=O)c2N)C(C(=O)NCc2ccccc2)c2ccncc2)c1 (centres undefined),0,0,0,0,0,0
Cc1csc(CN(C)C(=O)C2CCC(=O)N(Cc3ccc(Cl)cc3)C2)n1 (centres undefined),0,0,0,0,0,0
CC(C)CC1NC(=O)c2cc3ccccc3cc2-n2c1nc1cc(Cl)ccc1c2=O (centres undefined),0,53.6,0,0,-,0
O=C(N/N=C/c1ccc[nH]1)c1ccccc1OCc1ccccc1Cl,0,0,0,0,57.4,0
C=CCn1cccc(C(=O)Nc2ccc(Cl)cc2)c1=O,0,0,0,0,0,0
Cc1ccc(OCCn2cc(/C=C(\C#N)C(=O)NCC3CCCO3)c3ccccc32)cc1C (centres undefined),0,0,0,0,0,114
O=C(CCN1C(=O)/C(=C\c2ccccc2)SC1=S)NNC(=O)c1ccncc1,0,0,0,0,0,0
CC(C)CCN1C(N(C)C)=NC[C@@H]1C,0,0,0,26,-,0
Cc1cc(=O)oc(C)c1C(=O)NCC(C)NC(=O)c1c(C)cc(=O)oc1C (centres undefined),0,0,0,0,54,0
COc1ccc2c(c1)S/C(=C\C(=O)c1ccncc1)N2C,0,0,0,0,0,141
OCCNc1nc(Nc2ccccc2)nc2ccccc12,0,0,0,17,0,0
C=CCSC1=N/C(=C\c2cc(OC)c3c(c2)OCO3)C(=O)S1,0,0,0,0,0,518
